MCF10A rerep: DNA re-replication induction in MCF 10a cells | MCF 10A DNA re-replication, Hoechst nuclear intensity, 48 h | Potency, µM (doses to about 46.1 µM), for the others: top-dose activity, positive = re-replication, hits mostly activators | 350,000 tested, 2.9% active | AID 624296; note: % of control where 0% means no effect; nearly all actives have a fitted effect of over 50% in size
KB-3-1 cytotox: kills parental KB-3-1 adenocarcinoma cells | KB-3-1 viability, CellTiter-Glo ATP luminescence, 72 h | Potency, µM (highest dose often 46.1 µM), actives largely listed as cytotoxic | 400,000 tested, 1.4% active | AID 1347075; note: % is set by controls: 0 for no effect and ±100 for the full control effect; nearly all actives have a fitted effect of over 60% in size
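Here the drug-naive KB-3-1 line serves as comparator for MDR sub-line selectivity; cells received compound titrations, 72 h at 37 °C, then CellTiter-Glo readout.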
PTAP TSG101 blk: blocks PTAP/TSG101 interaction to inhibit HIV-1 budding; Q99816; Fluorescence polarization, FITC-PTAP peptide / Tsg101 binding; Potency, µM (top dose mostly 115 µM), for the others: top-dose activity change, negative = inhibition, usual class: inhibitors; 340,000 tested, under 10 active; AID 493005; active = well fitted inhibition curve with a large enough effect in the main read-out, with a control signal flat, not every such curve was filed as active; inconclusive = small, poorly fitted or top-dose-only effect, or effect the other way, or a change in a side signal; inactive = no such curve, though single readings can be large or run the other way; note: % of control where 0% means no effect
Target sequence (Q99816 whole entry, looked up): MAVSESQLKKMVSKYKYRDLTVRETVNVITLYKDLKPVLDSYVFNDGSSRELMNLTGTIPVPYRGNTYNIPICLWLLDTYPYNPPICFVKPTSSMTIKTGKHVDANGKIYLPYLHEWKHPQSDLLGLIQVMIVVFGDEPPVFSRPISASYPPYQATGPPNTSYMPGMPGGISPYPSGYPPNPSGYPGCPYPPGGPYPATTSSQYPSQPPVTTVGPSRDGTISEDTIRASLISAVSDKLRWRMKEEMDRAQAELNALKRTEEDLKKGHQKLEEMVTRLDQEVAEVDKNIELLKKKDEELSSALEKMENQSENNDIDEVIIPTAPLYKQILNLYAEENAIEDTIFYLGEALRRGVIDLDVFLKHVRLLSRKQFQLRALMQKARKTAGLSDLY
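Compounds were pin-transferred onto Tsg101 binding domain (10 uM final) in HEPES pH 7.5 buffer, then FITC-PTAP peptide was added at 50 nM final. After 20 min at RT, polarization reported peptide displacement across a qHTS concentration series.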
KB-V1 cytotox: KB-V1 MDR subline cytotoxicity | AID 1347076 | Potency, µM (doses to about 46.1 µM), actives largely listed as cytotoxic | 400,000 tested, 3.4% active | KB-V1 MDR cells viability, CellTiter-Glo, 72 h; note: % is set by controls: 0 for no effect and ±100 for the full control effect; nearly all actives have a fitted effect of over 60% in size
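Potencies derive from concentration-effect curves fitted to normalized luminescence (CellTiter-Glo) of KB-V1 cells treated for 72 h at 37 degrees C in phenol-red-free DMEM containing 10% FBS.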
SW480 rereplic: inducers of DNA re-replication in SW480 colon cancer cells; 340,000 tested, 1.8% active; Potency, µM (highest dose often 46.1 µM), for inactives: at the top dose re-replication activation, usual class: activators; SW480 DNA re-replication, Hoechst DNA content imaging, 48 h; note: % of control where 0% means no effect; nearly all actives have a fitted effect of over 55% in size
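Treated cells incubate 48 hr (37 C, 5% CO2), are stained 40 min with Hoechst, and nuclear fluorescence is enumerated; a rise in nuclei with high DNA signal marks re-replication.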
PINK1 modulator: PINK1 expression modulation | AID 624263 | Potency, µM (doses to about 76.6 µM), for inactives: top-dose activation (PINK1 increase), actives largely listed as activators | 410,000 tested, 0.2% active | PINK1 immunofluorescence, high-content cytometry, 24 h; active = well fitted activation curve with a large enough effect; inconclusive = small, poorly fitted or top-dose-only effect; cell line not stated here; note: % of control where 0% means no effect; nearly all actives have a fitted effect of over 65% in size
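A stable cell line was treated with compounds at 5 concentrations for 24 hours, with CCCP as control. PINK1 levels and mitochondrial localization were measured by immunofluorescence with mitochondrial, cell and nuclear markers after fixation, read by laser-scanning cytometry.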
* hit, by the source's call; i = inactive; u = inconclusive; x = no result given; [ ] = another dose, or the depositor's remark. Only some compounds are listed: those with a hit (about 6.8% of all), similar ones and a draw of the others. Unless noted, calls come from the whole dose curve; as a rule, active = well fitted curve in the direction sought with a large enough effect; inconclusive = small, poorly fitted or top-dose-only effect, or another doubt; inactive = no such curve, though single readings can be large; an effect the other way counts as inactive or inconclusive. Potency is the fitted concentration of half-maximal effect.

SMILES	MCF10A rerep	KB-3-1 cytotox	PTAP TSG101 blk	KB-V1 cytotox	SW480 rereplic	PINK1 modulator
[O]=[Bi][O][Bi]=[O]	3%	x	x	x	-1%	x
Cc1ccnc(N2C(=O)c3ccccc3C2=O)c1	-2%	i	0%	u	-4%	2%
O=C(CSc1ncccn1)N/N=C/c1cccs1	0.52µM*	i	-8%	i	u	2%[38.3 µM]
CC(=O)c1ccc(N2CCN(S(=O)(=O)c3ccc4c(c3)CC(C)N4C(=O)C3CC3)CC2)cc1 (stereo not given)	-2%	u	-6%	i	u	2%
CCOC(=O)C1CCC(CN(Cc2c(Cl)cccc2Cl)S(=O)(=O)c2ccc(F)cc2)CC1 (stereo not given)	x	x	x	x	x	-1%
CCOc1cc(NS(=O)(=O)c2ccccc2)c(OCC)cc1NC(=O)c1ccco1	10%	i	1%	15µM*	-6%	-3%
CCC(CO)Oc1cc(NCc2ccc(C)c(C)c2)c2ncn(C(C)C)c2c1 (stereo not given)	15µM*	u	2%	i	5.2µM*	u
COc1ccccc1CNC(=O)CC1N=C2c3ccccc3N=C(SCC(=O)Nc3ccc(F)cc3)N2C1=O (stereo not given)	x	i	x	i	x	3%
Cc1ccc(N(C(=O)c2csnn2)C(C(=O)NC(C)(C)C)c2ccncc2)cc1 (stereo not given)	9.2µM*	i	-11%	i	18µM*	-6%[38.3 µM]
O=C1/C(=C\c2ccc(Br)o2)SC(=Nc2ccccc2)N1c1ccccc1	9%	i	1%	9.2µM*	1%	-1%
COC(=O)c1c(-c2cccc3ccccc23)csc1NC(=O)Cc1ccc(OC)c(OC)c1	u	u	-6%	i	u	9%
Cc1ccc(OCCCCn2c(CCNC(=O)C3CCCCC3)nc3ccccc32)cc1	x	i	x	i	x	0%
CCc1cc(-c2[nH]ncc2-c2ccc(OC)cc2)c(O)cc1O	-23%	u	0%	u	11%	-3%
COc1ccccc1/C=C/C(=O)c1ccc(NC(C)=O)cc1	16µM*	u	-1%	i	5%	-3%
CCOc1ccccc1N1CCN(C(=O)C2c3ccccc3Oc3ccccc32)CC1	6.5µM*	13µM*	-6%	15µM*	16µM*	3%
C(=N\n1cnnc1)/c1cccc2ccccc12	2%	u	-2%	10µM*	-5%	-2%
CCOc1ccc2c3c(c(=O)oc2c1OCC)CCCC3	u	i	-3%	7.3µM*	1%	-2%
Cc1ccc(N(CC(=O)Nc2cccc(Cl)c2)S(=O)(=O)c2cccs2)cc1	x	i	x	i	x	6%
COc1ccc(N(CC(=O)NC2CCCC2)C(=O)Cn2nnc(-c3ccc(C)cc3)n2)cc1OC	-1%	i	x	13µM*	4%	5%[38.3 µM]
CCOC(=O)C(C)Oc1cccc2c(=O)n(CC(=O)NCc3ccc4c(c3)OCO4)ccc12 (stereo not given)	6.5µM*	6.5µM*	-6%	7.3µM*	4.1µM*	8%
Cc1ccc(NC(=O)c2nc(S(=O)(=O)Cc3ccccc3C)ncc2Cl)cc1C	u	u	-3%	18µM*	u	-2%
Cc1cc(C(=O)CN2C(=O)C(=O)N(Cc3ccco3)C2=O)c(C)n1CCc1ccccc1	4.6µM*	u	-1%	16µM*	u	7%
COC(=O)c1cc(NC(=O)c2cc(-c3ccc(C(F)(F)F)cc3)oc2C(F)(F)F)ccc1N1CCOCC1	22%	u	1%	u	5.8µM*	11%
CCc1ccc(CNc2ncc(-c3cccc(OC)c3)n2C)cc1	x	x	x	x	x	6%
CCc1ccc(/C=C2\Oc3cc(OC(=O)N4CCOCC4)ccc3C2=O)cc1	u	u	-5%	21µM*	4%	u
SMILES	MCF10A rerep	KB-3-1 cytotox	PTAP TSG101 blk	KB-V1 cytotox	SW480 rereplic	PINK1 modulator
CN(C)CCCN(C(=O)c1ccc2c(c1)CCCC2)c1nc2ccc(Cl)cc2s1	u	u	2%	10µM*	u	-4%
COc1ccc2c(c1)C(CC(=O)NN)CCC2 (stereo not given)	2.3µM*	23µM*	-2%	u	13µM*	9%
Cc1ccc(Nc2cc(C)nc(NCc3ccccc3)n2)cc1	18µM*	u	0%	12µM*	u	-1%
O=C(N/N=C/c1ccc(O)cc1)c1cc(-c2ccccc2)nc2ccccc12	u	u	-7%	i	23%	3%
O=C(NC1CCCCC1)C1Cc2ccccc2CN1S(=O)(=O)c1ccc(F)cc1 (stereo not given)	u	i	-2%	u	u	-5%[38.3 µM]
Cc1cc(NC(=O)CSc2nc3ccccc3c(=O)n2C2CCCC2)no1	1.3µM*	u	-7%	1.3µM*	1.3µM*	3%
CC(Oc1cccc(Br)c1)C(=O)NNC(=O)c1ccccn1 (stereo not given)	16%	u	-3%	u	u	1%
CCCSCCCNC(=O)CN1C(=O)COc2ccc(S(=O)(=O)N3CCC(C)CC3)cc21	x	i	x	u	x	0%
CC(C)N(CC#CCC(O)(c1ccccc1)c1ccccc1)C(C)C	u	i	0%	13µM*	-50%	1%
Cc1ccc(CNC(=O)CN2N=C(c3ccc(C)cc3)CCC2=O)cc1	x	x	x	x	x	0%
CCN(CC(=O)Nc1cc(C)on1)CC(=O)Nc1ccccc1C(F)(F)F	32%	i	-3%	18µM*	28%	0%
CCCC1=C(C(=O)OCC)C(c2ccc(F)cc2)n2ncnc2N1 (stereo not given)	11%	i	-3%	i	5%	0%
Cc1cccc(CNC(=O)c2c3n(c(C)cc2=O)-c2ccccc2SC(c2ccsc2)C3)n1 (stereo not given)	x	x	x	x	x	0%
Cc1ccc(NS(=O)(=O)c2cc3c(cc2F)NC(=O)CC3)cc1Cl	x	u	x	i	x	x
Cn1c(SCC(=O)Nc2nc3ccccc3s2)nnc1-c1ccccc1	29%	i	-2%	i	3%	0%
CCN(C[C@H]1N[C@@](Cc2ccccc2)(C(=O)OC)[C@H]2C(=O)N(C)C(=O)[C@@H]12)C(=O)c1ccc(F)cc1	0.82µM*	i	0%	i	-2%[9.22 µM]	0%
COc1ccc2c(c1)CC(C(=O)Nc1c(C)cc(C)cc1C)CO2 (stereo not given)	x	i	x	i	x	1%
O=C(/C(=C/c1ccc(Cl)cc1)c1nc2ccccc2[nH]1)c1cccs1	5.2µM*	i	0%	u	u	-4%
